Experimental findings from PubChem BioAssay AID720605 (Broad Institute, 2013) are described below.

The nature of this test: U-251 glioblastoma cell viability loss, dose response, HRAS target identification, Alamar Blue fluorescence, 8/24/48 h, dry powder (AID 720605). The settings on record: U-251 glioblastoma viability, 8-48 h; series mostly up to 35 µM. (Resazurin is reduced to fluorescent resorufin, in cell work by metabolically active cells.)

Results with a measured potency or affinity are listed apart. Activity calls are given as the source filed them.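 Rule for the calls: active = cell viability signal falls with a fitted half-maximal concentration within twice the top dose at all three treatment times; inconclusive = treatment times give differing calls; inactive = every treatment time called inactive.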

Consider `Cc1onc(C(=O)N2CCN(C(c3ccncc3)c3ccncc3)CC2)c1[N+](=O)[O-]`, for which the compound was classed as inactive.

As to `CCC(=O)N(c1ccc(OC)c(Cl)c1)C(C(=O)NCCc1ccccc1)c1cccs1` (configuration not stated), the result was inactive.
